The nature of assay [1]: growth inhibition of DIPG glioma cells, dose response, cell-based, SU-DIPG-XVII, MIPE5.0, CellTiter-Glo, qHTS (AID 1347060; cut-off not given, nearly all actives have AC50 up to about 26 µM;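 also: cells exposed to compound for 48 hours before viability readout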). The following applies: SU-DIPG-XVII viability, CellTiter-Glo ATP luminescence. On the technique in general: Cellular ATP, detected with luciferase, serves as a proxy for viable cell number.
Assay [2] is described as follows: growth inhibition of DIPG glioma cells, dose response, cell-based, JHH-DIPG-1, MIPE4.0, CellTiter-Glo, qHTS (AID 1347062; cut-off not given, nearly all actives have AC50 up to about 27 µM;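 also: cells exposed to compound for two days before readout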). The following applies: JHH-DIPG-1 viability, CellTiter-Glo ATP luminescence.
Assay [3] in a line: growth inhibition of DIPG glioma cells, dose response, cell-based, SU-DIPG-IV, MIPE4.0, CellTiter-Glo, qHTS (AID 1347063; cut-off not given, nearly all actives have AC50 up to about 30 µM;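 also: compound exposure lasted 48 hours before the viability readout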). The following applies: SU-DIPG-IV viability, CellTiter-Glo ATP luminescence.
Assay [4] is described as follows: growth inhibition of DIPG glioma cells, dose response, cell-based, SU-DIPG-XIII, MIPE5.0, CellTiter-Glo, qHTS (AID 1347064; cut-off not given, nearly all actives have AC50 up to about 23 µM;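 also: cells exposed to compound for 48 hours before the viability read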). The following applies: SU-DIPG-XIII viability, CellTiter-Glo ATP luminescence.
A short description of assay [5]: viability loss in pontine glioma line – cell-based, SU-DIPG-XXV, MIPE5.0, CellTiter-Glo, qHTS, dose response (AID 1347065; cut-off not given, nearly all actives have AC50 up to about 26 µM;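 also: cells exposed to compound for 48 hours before ATP readout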). The following applies: CellTiter-Glo ATP luminescence.
Assay [6] in a line: SU-DIPG-VI glioma cell viability, MIPE4.0 library, CellTiter-Glo luminescence, qHTS (AID 1347066; cut-off not given, nearly all actives have AC50 up to about 30 µM;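 also: cells exposed to compound for 48 hours before readout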). The following applies: CellTiter-Glo ATP luminescence.
Assay [7] is described as follows: JHH-DIPG-1 glioma cell viability, MIPE5.0 library, CellTiter-Glo luminescence, qHTS (AID 1347067; cut-off not given, nearly all actives have AC50 up to about 26 µM;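 also: cells exposed to compound for 48 hours before readout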). The following applies: JHH-DIPG-1 glioma viability, CellTiter-Glo ATP luminescence.
Assay [8] can be described thus: SU-DIPG-XXV glioma cell viability, MIPE5.0 library, qHTS (AID 1347068; cut-off not given, nearly all actives have IC50 up to about 30 µM;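 also: cells exposed to compound for 48 hours before viability readout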). For orientation: qHTS replaces the single test concentration by a dilution series.
Assay [9] in a line: sensitizers of A549 cells to miR-34 induction, primary screen, imaging, A549 dox-inducible miR-34, nuclei and caspase counts (AID 1347080;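 active = compounds whose cell count with miR-34 switched on is under 0.7 times the count with it off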). The following applies: A549 miR-34 inducible, Hoechst nuclei count, 48 h.
A short description of assay [10]: modifiers of HSF1 nuclear foci, imaging, Selleck Cancer Library (AID 1347162; in the data active = plate-normalised HSF1 focus index below about 0.46). To be noted: human cells, at 10 µM; SSMD: measured here: HSF1 foci SSMD mean; cell count: measured here: cell number; plate-normalised HSF1 focus index: stronger effect = lower value.
Assay [11] can be described thus: survival rescue of mitochondrial mutant cells in low glucose, primary screen, MELAS cybrids, Rieske KO mouse fibroblasts, CellTiter-Glo (AID 1508586;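 active = mean z-score across replicates of 1.96 or higher in either the MELAS or the Rieske mutant cell line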;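 also: z relative to plate mean and SD of compound and empty wells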).
A short description of assay [12]: ovarian cancer cell viability with rucaparib, profiling panel, oncology-focused library, rucaparib conditional (AID 1508598). To be noted: patient-derived ovarian cancer cells, CellTiter-Glo viability, 144 h, stronger effect = lower value.
A short description of assay [13]: growth inhibition of DIPG glioma cells, dose response, cell-based, SU-DIPG-XIII, MIPE4.0, CellTiter-Glo, qHTS (AID 1347061; cut-off not given, nearly all actives have AC50 up to about 37 µM;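 also: cells exposed to compound for 48 hours before readout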). The following applies: SU-DIPG-XIII viability, CellTiter-Glo ATP luminescence.
Where [14] appears, read: stronger effect = lower value, cell number ratio, induced over uninduced.
Setting [15] is: measured here: relative caspase fold change +Dox/-Dox.
Where [16] appears, read: measured here: total cells with miR-34 induction, stronger effect = lower value.
Where [17] appears, read: measured here: total cells without miR-34 induction.
The mark [18] stands for this setting: MELAS cybrid survival, CellTiter-Glo 48 h, stronger effect = higher value.
The mark [19] stands for this setting: Rieske KO mouse fibroblast survival, CellTiter-Glo 72 h.

Inconclusive results are not listed. Calls of active or inactive are those of the source.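 The calls were made as follows, unless noted: active = normalized viability below 100% at a tested concentration; inactive = the rest.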

Consider `O=C(Cc1ccc(-c2ccc(OCCN3CCOCC3)cc2)cn1)NCc1ccccc1`, for which the AC50 in assay [1] was 0.118 µM (active); in [2] it was 0.059 µM (active); in assay [3], 0.0118 µM (active); in assay [4], 0.661 µM (active); in assay [5], 0.118 µM (active); in [6] it was 1.05 µM (active). The AC50 in [7] is 0.132 µM (active). Further, the IC50 in [8] is 0.525 µM (active). Also, the fold change in [9] (setting [14]) is 1.21 (inactive); in [9] (setting [15]), 0.488. Further, the cell count in [9] (setting [16]) was 1530; in assay [9] (setting [17]) it was 1260; in assay [10], 6240. This compound gave an SSMD in [10] of 2.71. For the same compound, in [10], the plate-normalised HSF1 focus index was 1.14 (inactive). Further, the z-score is 1.14 (inactive) in assay [11] (setting [18]) and -0.489 in assay [11] (setting [19]). The viability in assay [12] (at 0.000305 µM, OCI-C5x cells, with rucaparib 10 µM, 100% = cells with rucaparib alone) is 106% (inactive); in assay [12] (at 0.000305 µM, OCI-C5x cells, without rucaparib), 114% (inactive); in assay [12] (at 0.000305 µM, OCI-P5x cells, with rucaparib 20 µM, 100% = cells with rucaparib alone) it was 109% (inactive); in assay [12] (at 0.000305 µM, OCI-P5x cells, without rucaparib), 106% (inactive); in assay [12] (at 0.00122 µM, OCI-C5x cells, with rucaparib 10 µM, 100% = cells with rucaparib alone) it was 111% (inactive); in [12] (at 0.00122 µM, OCI-C5x cells, without rucaparib), 124% (inactive). The viability is 108% (inactive) in [12] (at 0.00122 µM, OCI-P5x cells, with rucaparib 20 µM, 100% = cells with rucaparib alone); 108% (inactive) in assay [12] (at 0.00122 µM, OCI-P5x cells, without rucaparib); 112% (inactive) in [12] (at 0.00488 µM, OCI-C5x cells, with rucaparib 10 µM, 100% = cells with rucaparib alone); 109% (inactive) in [12] (at 0.00488 µM, OCI-C5x cells, without rucaparib); 105% (inactive) in assay [12] (at 0.00488 µM, OCI-P5x cells, with rucaparib 20 µM, 100% = cells with rucaparib alone); 96.7% (active) in assay [12] (at 0.00488 µM, OCI-P5x cells, without rucaparib). Besides, the viability in [12] (at 0.0195 µM, OCI-C5x cells, with rucaparib 10 µM, 100% = cells with rucaparib alone) is 101% (inactive); in assay [12] (at 0.0195 µM, OCI-C5x cells, without rucaparib), 58.9% (active); in assay [12] (at 0.0195 µM, OCI-P5x cells, with rucaparib 20 µM, 100% = cells with rucaparib alone) it was 85.3% (active); in assay [12] (at 0.0195 µM, OCI-P5x cells, without rucaparib), 29.6% (active); in assay [12] (at 0.0781 µM, OCI-C5x cells, with rucaparib 10 µM, 100% = cells with rucaparib alone), 62.9% (active); in assay [12] (at 0.0781 µM, OCI-C5x cells, without rucaparib), 50.7% (active). For the same compound, the viability in assay [12] (at 0.0781 µM, OCI-P5x cells, with rucaparib 20 µM, 100% = cells with rucaparib alone) is 69.5% (active); in [12] (at 0.0781 µM, OCI-P5x cells, without rucaparib), 23.9% (active); in assay [12] (at 0.313 µM, OCI-C5x cells, with rucaparib 10 µM, 100% = cells with rucaparib alone) it was 40.7% (active); in assay [12] (at 0.313 µM, OCI-C5x cells, without rucaparib), 33.9% (active); in assay [12] (at 0.313 µM, OCI-P5x cells, with rucaparib 20 µM, 100% = cells with rucaparib alone), 58.7% (active); in [12] (at 0.313 µM, OCI-P5x cells, without rucaparib), 18.5% (active). Besides, the viability was 46.4% (active) in assay [12] (at 1.25 µM, OCI-C5x cells, with rucaparib 10 µM, 100% = cells with rucaparib alone); 34.1% (active) in assay [12] (at 1.25 µM, OCI-C5x cells, without rucaparib); 58.9% (active) in [12] (at 1.25 µM, OCI-P5x cells, with rucaparib 20 µM, 100% = cells with rucaparib alone); 17.4% (active) in assay [12] (at 1.25 µM, OCI-P5x cells, without rucaparib); 50.3% (active) in [12] (at 5 µM, OCI-C5x cells, with rucaparib 10 µM, 100% = cells with rucaparib alone); 32.6% (active) in assay [12] (at 5 µM, OCI-C5x cells, without rucaparib). Moreover, the viability was 49.4% (active) in assay [12] (at 5 µM, OCI-P5x cells, with rucaparib 20 µM, 100% = cells with rucaparib alone) and 15.3% (active) in [12] (at 5 µM, OCI-P5x cells, without rucaparib).
As to `C=C1C(=O)OC2/C=C(/C)CC/C=C(/C)CCC12` (stereo not given), the AC50 is 20.9 µM (active) in assay [1], 18.6 µM (active) in assay [5] and 16.6 µM (active) in [7]. In assay [13], the result was inactive.
With `C=CC(=O)Nc1ccc2ncnc(Nc3ccc(OCc4cccc(F)c4)c(Cl)c3)c2c1`, the AC50 in assay [1] is 5.25 µM (active); in [2], 23.5 µM (active); in [3] it was 1.32 µM (active); in assay [4] it was 11.8 µM (active); in [5] it was 6.61 µM (active); in [6], 4.69 µM (active). For the same compound, the AC50 in assay [7] is 8.33 µM (active). Also, the concentration for half-maximal inhibition (IC50) in assay [8] is 14.8 µM (active). For the same compound, the values for the fold change in assay [9] (setting [14]) and in assay [9] (setting [15]) were 0.764 (inactive) and 2.08, respectively. Further, the results for the cell count in [9] (setting [16]) and in assay [9] (setting [17]) were 4290 and 5610, respectively. Further, the results for the z-score in assay [11] (setting [18]) and in [11] (setting [19]) were -0.263 (inactive) and 0.764, respectively.
Take `CC(C)(C)c1nc2c3cc[nH]c(=O)c3c3cc(F)ccc3c2[nH]1`: the AC50 in assay [1] was 16.6 µM (active); in assay [5] it was 1.48 µM (active). In addition, the outcome in assay [13] was inactive.

The term AC50 denotes the concentration at which the activity in the assay is half-maximal. For orientation: IC50 means the point on the concentration scale where inhibition reaches its midpoint. In general, viability refers to a read-out of living cells in per cent, often relative to untreated cells.

The values above are taken from PubChem BioAssay.
